Assay outcomes: PubChem, National Center for Advancing Translational Sciences (NCATS)
Sampled rows, rich in hits. Any-hit rate of the full collection: about 19%.
Gal4-VP16 FLuc – VP16 counterscreen qHTS for inhibitors of ROR gamma transcriptional activity | Drosophila S2 Gal4-VP16 UAS-luciferase, luminescence, 20 h | 310,000 tested, 3.5% active | AID 2546, 2010 | Potency, µM (highest dose often 53.6 µM), for the others: top-dose activity, negative = inhibition, hits mostly inhibitors;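 also: Gal4-VP16 expression switched on by copper sulfate through the metallothionein promoter; nearly all actives have a fitted effect of over 50% in size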
TDP1 cell noCPT – qHTS for Inhibitors of human tyrosyl-DNA phosphodiesterase 1 (TDP1): qHTS in cells in absence of CPT; DT40 Tdp1-/- hTDP1 cells, no CPT, ATP luminescence, 48 h; Potency, µM (doses to about 46.2 µM), inactives show top-dose activity change, negative = growth inhibition, usual class: inhibitors; AID 686978, 2013; 420,000 tested, 15% active; also: nearly all actives have a fitted effect of over 55% in size
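Stably hTDP1-transfected Tdp1-null chicken DT40 cells were treated with library compounds minus camptothecin and grown for at least 48 hr at 37 °C, after which cellular ATP was quantified by luminescence.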
RORg inh – qHTS for inhibitors of ROR gamma transcriptional activity | 310,000 tested, 5.4% active | Nuclear receptor ROR-gamma (Mus musculus), P51450 | Drosophila S2 Gal4-RORgamma UAS-luciferase reporter, 20 h | Potency, µM (highest dose often 53.6 µM), inactives show at the highest dose activity change, negative = inhibition, most hits filed as inhibitors; also: nearly all actives have a fitted effect of over 60% in size
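Stable Schneider cell line, Gal4 DNA-binding domain fused to ROR gamma, UAS-luciferase. Cmpd 1 hr RT → CuSO4 700 uM final → 20 hr RT → luciferase reagent 10 min → luminescence.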
TDP1 cell CPT – qHTS for Inhibitors of human tyrosyl-DNA phosphodiesterase 1 (TDP1): qHTS in cells in presence of CPT; Potency, µM (titrated, usually from 46.2 µM), without a hit: at the top dose activity change, negative = growth inhibition, most hits filed as inhibitors; chicken DT40 Tdp1-/-;hTDP1 cells + 20 nM CPT, ATP luminescence, 48 h; AID 686979, 2013; 420,000 tested, 12% active; also: nearly all actives have a fitted effect of over 55% in size
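Chicken DT40 Tdp1-/- cells stably complemented with human TDP1 were seeded at 400 cells/well in medium containing 20 nM camptothecin, exposed to pin-transferred compounds, and grown at 37 °C for at least 48 hr. Viability was read as ATP luminescence.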
TDP1 inh – qHTS Assay for Inhibitors of Tyrosyl-DNA Phosphodiesterase (TDP1). Tyrosyl-DNA phosphodiesterase 1 (Homo sapiens), Q9NUW8. recombinant TDP1, AlphaScreen DNA substrate cleavage. Potency, µM (doses to about 130 µM), inactives show at the highest dose activity change, negative = inhibition, usual class: inhibitors. 350,000 tested, 0.28% active. AID 485290, 2010; also: nearly all actives have a fitted effect of over 40% in size
Target sequence (Q9NUW8 whole entry, looked up): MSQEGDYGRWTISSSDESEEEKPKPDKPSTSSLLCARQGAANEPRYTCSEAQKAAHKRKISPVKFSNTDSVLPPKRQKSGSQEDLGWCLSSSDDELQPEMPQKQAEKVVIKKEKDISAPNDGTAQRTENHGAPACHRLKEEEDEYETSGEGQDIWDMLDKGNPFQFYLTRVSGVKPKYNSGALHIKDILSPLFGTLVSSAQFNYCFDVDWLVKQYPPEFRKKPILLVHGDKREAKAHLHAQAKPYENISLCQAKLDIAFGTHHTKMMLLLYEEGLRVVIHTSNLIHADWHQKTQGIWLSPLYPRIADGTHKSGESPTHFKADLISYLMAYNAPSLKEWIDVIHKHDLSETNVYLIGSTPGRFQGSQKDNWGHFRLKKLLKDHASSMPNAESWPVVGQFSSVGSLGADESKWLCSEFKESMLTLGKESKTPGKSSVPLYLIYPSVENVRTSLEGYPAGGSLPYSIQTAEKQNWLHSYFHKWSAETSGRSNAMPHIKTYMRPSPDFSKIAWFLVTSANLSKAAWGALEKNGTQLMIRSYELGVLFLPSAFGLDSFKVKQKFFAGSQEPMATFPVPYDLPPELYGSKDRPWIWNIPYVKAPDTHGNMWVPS
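Here, a 5' biotin and 3' phosphotyrosine-FITC DNA oligonucleotide reports Tdp1 activity: intact substrate bridges AlphaScreen beads, while cleavage leaves a 3' phosphate and drops signal. All incubations at room temperature.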
The depositor's hits bear a star; ? = inconclusive; / = no result shown; ! = a repeat was not active; [ ] = remark or other dose. Calls follow the shape of the dose curve; as a rule, active = well fitted curve in the direction sought with a large enough effect; inconclusive = small, poorly fitted or top-dose-only effect, or another doubt; inactive = no such curve, though single readings can be large; an effect the other way counts as inactive or inconclusive. % is scaled to controls: 0 for no effect and ±100 for the full control effect; potency is read from the fitted curve at half-maximal effect.

SMILES | Gal4-VP16 FLuc | TDP1 cell noCPT | RORg inh | TDP1 cell CPT | TDP1 inh
CC(C)c1cc(C(C)C)c(S(=O)(=O)Nc2cccc3cccnc23)c(C(C)C)c1 | -89.9% | / | 0.0501µM* | / | 15.6%
Cc1ccccc1N1CCN(Cc2c[nH]c3ccccc23)CC1 | 7.0% | 6.51µM* | -28.8% | 3.66µM* | -0.7%
Cc1csc(N/N=C/c2ccccc2F)n1 | -79.3% | -10.5% | ? | ? | /
CCOC(=O)/C(C#N)=C(C)/C=C1\Sc2ccccc2N1CC | -3.7% | 18.4µM* | 1.2% | ? | 2.7%
COc1cc(NC(=O)c2ccc(C(=O)Nc3cc(OC)c(Cl)cc3OC)cc2)c(OC)cc1Cl | / | 0.9% | / | -2.9% | 1.3%[12.3 µM]
Cc1ccc([C@@H]2[C@@H]3C(=O)N(c4ccccc4)C(=O)[C@@H]3[C@]3(C)C(=O)N(Cc4ccc(-c5ccccc5)cc4)CC(=O)N23)o1 | -0.5% | ? | 41.2% | 18.4µM* | /
Cc1ccc(S(=O)(=O)Nc2ccc(-n3cnnn3)cc2)cc1 | -2.0% | -37.1% | 11.6% | -12.5% | 1.9%
CN(C(=O)CSc1nc2c(c(=O)[nH]1)CCCC2)c1ccccc1 | / | -27.6% | / | 9.2µM* | 8.6%
Cc1nc2cc(-c3cccc(F)c3)nn2c(N2CCN(C(=O)c3ccco3)CC2)c1C | 9.4% | 14.6µM* | 37.2% | 14.6µM* | -5.6%
CCc1cccc2c(C(O)c3c[nH]c4ccccc34)c[nH]c12 (stereo not given) | / | 11.2µM* | / | 4.47µM* | /
CCCCN(CCCC)S(=O)(=O)c1ccc(C(=O)Nc2nnc(CSC)o2)cc1 | 0.891µM* | 9.2µM* | 0.316µM* | 14.6µM* | 11.9%
COc1cc(CNCCO)cc(Br)c1OCc1ccccc1 | 11.0% | -23.6% | -44.1% | -11.2% | -2.4%
CCCn1cc(S(=O)(=O)c2ccc(C)cc2)c(=O)c2cc(F)c(N3CCCC3)cc21 | / | -26.5% | / | ? | 3.7%
O=C(Nc1ccccc1N1CCCCC1)C1=COCCO1 | / | 11.6µM* | / | ? | -3.7%
CCC(=O)/C=C1\Sc2ccc(OC)cc2N1CC | -10.1% | 16.4µM* | -5.9% | ? | 4.2%
N#Cc1cccc(C(Br)S(=O)(=O)c2ccccc2)c1 (stereo not given) | / | ? | / | -26.7% | /
O=C1c2[nH]nc(-c3ccccc3O)c2C(c2cccc(Cl)c2)N1CC1CCCO1 (stereo not given) | ? | 18.4µM* | 4.9% | ? | 8.0%
O=C(Cn1cc2c(n1)CCCC2)NC1CCN(Cc2ccccc2)CC1 | 8.3% | 0.6% | -22.4% | -1.1% | 0.0%
CC(=O)c1ccc(N2C(=O)N(Cc3cc(C)ccc3C)c3ccccc3S2(=O)=O)cc1 | / | 18.4µM* | / | 23.1µM* | 5.4%
O=C(c1ccc(N2CCCC2=O)cc1)N1CCOCC1 | 3.7% | 5.0% | -16.3% | 1.2% | -4.1%
Cc1ccccc1-c1nc(NCCN2CCOCC2)c2ccccc2n1 | -8.3% | -22.4% | 9.9% | -11.0% | 7.94µM*
COc1cccc(C(C)(O)c2nc(-c3ccc(S(C)(=O)=O)cc3)cs2)c1 (stereo not given) | / | 18.4µM* | / | ? | /
Cc1ccc(-c2cc(N)n(Cc3ccc(Cl)cc3)n2)cc1 | -14.1% | ? | 12.3% | ? | 7.0%
O=S(=O)(Nc1cc(Sc2cccc3cccnc23)c(O)c2ccccc12)c1ccccc1 | 2.82µM* | / | 1.26µM* | / | 0.0%
CCOC(=O)Nc1ccc2nc(Sc3ccc(Cl)cc3)sc2c1 | ? | 5.8µM* | ? | 5.8µM* | 2.5%
SMILES | Gal4-VP16 FLuc | TDP1 cell noCPT | RORg inh | TDP1 cell CPT | TDP1 inh
COc1ccc(C2=NS(=O)(=O)N(C)C(C(=O)NC3CCCC3)=C2)cc1 | -1.0% | ? | 1.5% | -9.1% | /
Cc1oc(-c2cccc(Cl)c2)nc1CN1CCC(C(=O)N2CCN(c3ccccn3)CC2)CC1 | / | 18.4µM* | / | 23.1µM* | /
CCCCOC(=O)c1ccc(Nc2nc3ccc(C)cc3n3cnnc23)cc1 | / | -22.0% | / | -1.1% | -5.9%
Cc1ccc(-n2nc3c(N4CCC(C(=O)N5CCN(C)CC5)CC4)nnc(C)c3c2C)cc1 | 1.7% | -13.2% | -2.2% | -20.6% | 3.7%
C#CCNC(=O)C[C@@H]1C[C@@]2(C(=O)OC)CCCCC=C2N(Cc2ccc(Cl)cc2Cl)C1=O | / | 18.4µM* | / | ? | /
O=C(COc1ccc([N+](=O)[O-])cc1)Nc1ccc(CN2CCOCC2)cc1 | -1.8% | 20.6µM* | 37.0% | ? | 1.8%
COc1ccc(S(=O)(=O)NCC2CCCN(C(=O)c3cccnc3C)C2)cc1 (stereo not given) | -9.5% | -5.2% | -1.6% | -14.0% | ?
COc1ccccc1-c1cncnc1N(C)Cc1ccco1 | 0.5% | -21.5% | -9.4% | 11.9% | /
O=C(O)CC(CCc1ccccc1)OC1OC(CO)C(O)C(O)C1O (stereo not given) | -4.2% | 8.8% | 1.6% | -0.2% | /
CCOc1ccc(CCN2C(=O)C(=O)N([C@@H](CC(C)C)CN3CCC[C@H]3CN3C(=O)C(=O)NC[C@@H]3CC(C)C)C[C@@H]2Cc2ccc(O)cc2)cc1 | / | ? | / | 16.4µM* | /
COc1ccc(C(=O)Nc2nc(-c3ccc([N+](=O)[O-])cc3)c(-c3ccccc3)s2)cc1 | / | 7.31µM* | / | 8.2µM* | /
O=C(O)c1cccc(N/N=C/c2cc(Br)cc(Br)c2O)c1 | -17.4% | -3.3% | ? | -1.0% | 5.8%
O=C(NCCc1ccc(Cl)cc1)c1cnc2sc(N3CCCC3)nn2c1=O | / | 4.11µM* | / | 6.51µM* | -0.6%
c1cncc(-c2ccc3ncnc(NCCN4CCOCC4)c3c2)c1 | -2.8% | ? | 44.4% | ? | /
O=C(Nc1ccccc1C(=O)OCc1cc(=O)n2nc(C3CC3)sc2n1)c1ccc(Cl)cc1 | / | -21.1% | / | -26.6% | -6.2%
